Active and inactive are the calls of the source. Rule for the calls: active = hit-call score of the fitted dose curve at least 0.9, where 1 is the maximum; inactive = score below 0.9.
Assays:
[1] = ATG_GLI_CIS: Attagene CIS-FACTORIAL HepG2 Assay for human Zinc Finger Protein GLI1 (AID 2282945); details: HepG2, Attagene cis-factorial reporter mRNA, GLI element; actives raise or lower the signal
Procedure, shortened: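 Transiently transfected HepG2 cells report endogenous transcription factor activity via cis-element-driven reporter units. After 24 h compound exposure, reporter mRNA was measured by RT-PCR with capillary electrophoresis; bidirectional fitting against DMSO baseline.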

[2] = ATG_GRE_CIS: Attagene CIS-FACTORIAL HepG2 Assay for human Glucocorticoid Response Elements (GRE) (AID 2282947); details: HepG2 GRE cis-reporter, Attagene multiplex mRNA; actives raise or lower the signal
Procedure, shortened: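 Fluorescence intensity of reporter-specific cDNA fragments, separated by capillary electrophoresis, provides the signal. Constructs carry cis-regulating promoters in transiently transfected HepG2 liver cells; 24 h incubation; fitting is bidirectional against DMSO.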

[3] = ATG_M_32_CIS: Attagene CIS-FACTORIAL HepG2 Assay for M32 Transcription Factor (Internal Marker) (AID 2282949); details: HepG2 Attagene cis-factorial M32 reporter, mRNA; actives raise or lower the signal;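 note: background control marker of the multiplexed CIS panel rather than a real target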
Procedure, shortened: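 HepG2 transfectants (cis-regulated reporter transcription units) dosed 24 h. Reporter mRNA by RT-PCR plus CE, analysed as gain or loss relative to DMSO.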

[4] = ATG_M_06_CIS: Attagene CIS-FACTORIAL HepG2 Assay for M06 Transcription Factor (Internal Marker) (AID 2282950); details: HepG2 Attagene CIS-FACTORIAL M06 internal marker reporter; actives raise or lower the signal
Procedure, shortened: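 Fluorescence-labelled RT-PCR products from cis-promoter reporter units, cut with HpaI and resolved by capillary electrophoresis, give the signal. Cells are human HepG2, dosed for 24 h. Serves as background control, fitted relative to DMSO.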

[5] = target: Hypoxia-inducible factor 1-alpha (Homo sapiens) (UniProt Q16665); experiment: ATG_HIF1a_CIS: Attagene CIS-FACTORIAL HepG2 Assay for human Hypoxia Inducible Factor 1 (HIF1A) (AID 2282951); details: HepG2 Attagene cis-factorial HIF1a reporter transcription; actives raise or lower the signal
Sequence of Hypoxia-inducible factor 1-alpha (Homo sapiens) (Q16665 whole entry, looked up): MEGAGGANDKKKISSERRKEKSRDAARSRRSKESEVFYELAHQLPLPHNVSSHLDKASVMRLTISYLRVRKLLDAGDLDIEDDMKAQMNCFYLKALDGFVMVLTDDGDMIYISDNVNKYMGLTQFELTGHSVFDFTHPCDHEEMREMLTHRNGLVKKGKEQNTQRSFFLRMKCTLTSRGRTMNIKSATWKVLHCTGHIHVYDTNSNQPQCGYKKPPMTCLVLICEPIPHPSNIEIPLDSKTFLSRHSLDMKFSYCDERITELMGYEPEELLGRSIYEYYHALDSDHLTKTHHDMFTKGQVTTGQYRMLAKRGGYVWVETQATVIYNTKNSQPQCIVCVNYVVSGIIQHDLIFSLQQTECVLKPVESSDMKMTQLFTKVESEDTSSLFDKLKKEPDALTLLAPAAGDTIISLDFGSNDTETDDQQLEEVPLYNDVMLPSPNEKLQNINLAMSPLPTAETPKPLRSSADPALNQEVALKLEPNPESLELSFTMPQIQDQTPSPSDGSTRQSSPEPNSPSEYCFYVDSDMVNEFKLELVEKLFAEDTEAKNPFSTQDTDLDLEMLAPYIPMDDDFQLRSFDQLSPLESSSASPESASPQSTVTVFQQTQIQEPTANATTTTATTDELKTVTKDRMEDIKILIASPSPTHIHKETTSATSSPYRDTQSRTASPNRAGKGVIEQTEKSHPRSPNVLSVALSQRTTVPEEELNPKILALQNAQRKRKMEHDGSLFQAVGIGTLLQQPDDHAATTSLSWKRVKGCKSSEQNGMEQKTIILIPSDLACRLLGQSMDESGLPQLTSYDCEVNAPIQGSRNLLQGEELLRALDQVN
Procedure, shortened: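 HepG2 cells transiently transfected with multiple cis-regulated reporter transcription units measure endogenous transcription factor activity. After 24 h exposure, reporter mRNA is quantified by RT-PCR with 6-FAM labelling, HpaI digestion and capillary electrophoresis. Bidirectional fitting against DMSO.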

[6] = target: Hepatocyte nuclear factor 6 (Homo sapiens) (UniProt Q9UBC0); experiment: ATG_HNF6_CIS: Attagene CIS-FACTORIAL HepG2 Assay for human Hepatocyte Nuclear Factor 6 (HNF6) (AID 2282952); details: HepG2 Attagene cis-factorial HNF6 reporter transcription; actives raise or lower the signal
Sequence of Hepatocyte nuclear factor 6 (Homo sapiens) (Q9UBC0 whole entry, looked up, the tested form may be a part): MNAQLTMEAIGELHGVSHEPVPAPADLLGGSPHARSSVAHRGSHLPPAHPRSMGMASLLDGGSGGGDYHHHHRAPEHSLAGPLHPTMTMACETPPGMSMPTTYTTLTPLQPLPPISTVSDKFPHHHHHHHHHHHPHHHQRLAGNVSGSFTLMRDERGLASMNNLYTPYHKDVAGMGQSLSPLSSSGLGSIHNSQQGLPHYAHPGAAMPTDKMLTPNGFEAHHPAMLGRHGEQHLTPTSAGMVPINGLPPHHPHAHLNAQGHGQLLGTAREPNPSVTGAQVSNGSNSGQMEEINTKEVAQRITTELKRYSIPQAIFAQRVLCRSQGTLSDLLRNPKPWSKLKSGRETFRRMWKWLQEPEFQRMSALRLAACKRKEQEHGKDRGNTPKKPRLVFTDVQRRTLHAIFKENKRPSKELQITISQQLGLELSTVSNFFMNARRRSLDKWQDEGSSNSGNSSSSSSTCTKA
Procedure, shortened: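 First, HepG2 cells were transfected with the multiplexed cis reporter library and dosed with chemical for 24 h. Next, RNA was reverse-transcribed, PCR-amplified and fluorescently labelled. Finally, HpaI-digested fragments were read by capillary electrophoresis.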

[7] = target: Heat shock factor protein 1 (Homo sapiens) (UniProt Q00613); experiment: ATG_HSE_CIS: Attagene CIS-FACTORIAL HepG2 Assay for human Heat Shock Transcription Factor 1 (HSE) (AID 2282953); details: HepG2 HSE cis-reporter, Attagene RNA transcription; actives raise or lower the signal
Sequence of Heat shock factor protein 1 (Homo sapiens) (Q00613 whole entry, looked up): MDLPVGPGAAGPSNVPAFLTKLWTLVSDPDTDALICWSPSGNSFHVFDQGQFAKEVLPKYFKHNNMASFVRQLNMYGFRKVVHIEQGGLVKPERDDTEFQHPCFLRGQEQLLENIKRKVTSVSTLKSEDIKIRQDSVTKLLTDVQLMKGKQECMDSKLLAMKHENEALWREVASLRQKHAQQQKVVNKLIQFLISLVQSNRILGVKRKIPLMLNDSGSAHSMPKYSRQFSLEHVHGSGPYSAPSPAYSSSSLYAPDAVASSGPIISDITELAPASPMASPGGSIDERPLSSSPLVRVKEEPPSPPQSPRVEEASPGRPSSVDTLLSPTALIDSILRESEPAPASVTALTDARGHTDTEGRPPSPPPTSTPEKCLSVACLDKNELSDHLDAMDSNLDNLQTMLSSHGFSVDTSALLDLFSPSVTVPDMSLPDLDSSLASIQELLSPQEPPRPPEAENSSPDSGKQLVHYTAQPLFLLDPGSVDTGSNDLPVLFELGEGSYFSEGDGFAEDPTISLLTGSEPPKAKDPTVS
Procedure, shortened: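 After a 24 h incubation with test chemical, transfected HepG2 cells were harvested for RNA; reporter transcripts were measured by RT-PCR and capillary electrophoresis. Values reflect gain or loss of signal relative to DMSO.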

[8] = ATG_PBREM_CIS: Attagene CIS-FACTORIAL HepG2 Assay for human Phenobarbital-responsive Enhancer Module (PBREM) (AID 2282955); details: HepG2 PBREM cis-reporter, Attagene multiplexed transcription; actives raise or lower the signal
Procedure, shortened: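 HepG2 cells transiently transfected with multiple cis-regulated reporter units measure endogenous transcription factor activity; 24 h compound exposure. Reporter mRNA quantified by RT-PCR, fluorescent labelling, HpaI digestion and capillary electrophoresis; bidirectional fit versus DMSO.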

[9] = target: Paired box protein Pax-6 (Homo sapiens) (UniProt P26367); experiment: ATG_Pax6_CIS: Attagene CIS-FACTORIAL HepG2 Assay for human Paired Box 6 (PAX6) (AID 2282956); details: HepG2 CIS-FACTORIAL PAX6 reporter transcription, RNA readout; actives raise or lower the signal
Sequence of Paired box protein Pax-6 (Homo sapiens) (P26367 whole entry, looked up): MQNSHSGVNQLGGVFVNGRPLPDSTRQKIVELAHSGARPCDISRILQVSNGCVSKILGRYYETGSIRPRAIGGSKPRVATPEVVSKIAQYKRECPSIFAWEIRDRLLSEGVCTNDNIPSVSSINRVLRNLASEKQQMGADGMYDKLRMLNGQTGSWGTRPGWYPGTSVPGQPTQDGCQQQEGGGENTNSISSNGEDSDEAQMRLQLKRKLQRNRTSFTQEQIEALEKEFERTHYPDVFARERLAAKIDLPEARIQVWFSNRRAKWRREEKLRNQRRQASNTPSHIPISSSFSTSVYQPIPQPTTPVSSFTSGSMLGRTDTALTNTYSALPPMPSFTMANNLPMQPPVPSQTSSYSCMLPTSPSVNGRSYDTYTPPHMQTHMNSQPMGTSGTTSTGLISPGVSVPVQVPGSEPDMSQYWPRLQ
Procedure, shortened: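 Read-out is reporter transcript level, measured by RT-PCR with fluorescent primer extension and capillary electrophoresis after 24 h dosing of transfected HepG2 cells. Activity in either direction fitted relative to DMSO control.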

[10] = ATG_PXRE_CIS: Attagene CIS-FACTORIAL HepG2 Assay for human Pregnane X Receptor Element (PXRE) (AID 2282957); details: HepG2 Attagene CIS-FACTORIAL PXRE reporter, mRNA; actives raise or lower the signal
Procedure, shortened: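 After a 24 h chemical incubation, total RNA from transfected HepG2 cells was reverse-transcribed and reporter cDNA amplified, FAM-labeled, HpaI-digested and sized by capillary electrophoresis. DMSO served as baseline for bidirectional curve fitting.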

[11] = ATG_PPRE_CIS: Attagene CIS-FACTORIAL HepG2 Assay for human Peroxisome Proliferator-activated Response Element (PPRE) (AID 2282958); details: HepG2 PPRE cis-element reporter, Attagene transcription factor profiling; actives raise or lower the signal
Procedure, shortened: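 HepG2 cells are transiently transfected with multiplexed cis-promoter reporter units to report endogenous PPAR activity. After 24 h dosing, reporter mRNA is read by RT-PCR and capillary electrophoresis. Fitting is bidirectional against DMSO.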

[12] = ATG_RORE_CIS: Attagene CIS-FACTORIAL HepG2 Assay for human RAR-related Orphan Receptor Element (RORE) (AID 2282959); details: HepG2 Attagene cis-factorial RORE reporter, mRNA; actives raise or lower the signal
Procedure, shortened: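 HepG2 cells carrying transiently transfected cis-regulated reporter units; RORE-driven reporter mRNA quantified 24 h post-dosing by RT-PCR, 6-FAM primer extension, HpaI digestion and capillary electrophoresis. Bidirectional fit versus DMSO.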

[13] = ATG_Sox_CIS: Attagene CIS-FACTORIAL HepG2 Assay for human SRY-box transcription factor (SOX) (AID 2282960); details: HepG2 Attagene cis-factorial SOX reporter, mRNA; actives raise or lower the signal
Procedure, shortened: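 HepG2 cells transiently transfected with multiple cis-regulated reporter units, then dosed for 24 h. Reporter mRNA quantified by RT-PCR, fluorescent labelling, HpaI digestion and capillary electrophoresis; bidirectional fit versus DMSO.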

[14] = target: Transcription factor Sp1 (Homo sapiens) (UniProt P08047); experiment: ATG_Sp1_CIS: Attagene CIS-FACTORIAL HepG2 Assay for human Specificity Protein 1 (Sp1) (AID 2282961); details: HepG2 Sp1 cis-reporter transcription, actives raise or lower the signal
Sequence of Transcription factor Sp1 (Homo sapiens) (P08047 whole entry, looked up): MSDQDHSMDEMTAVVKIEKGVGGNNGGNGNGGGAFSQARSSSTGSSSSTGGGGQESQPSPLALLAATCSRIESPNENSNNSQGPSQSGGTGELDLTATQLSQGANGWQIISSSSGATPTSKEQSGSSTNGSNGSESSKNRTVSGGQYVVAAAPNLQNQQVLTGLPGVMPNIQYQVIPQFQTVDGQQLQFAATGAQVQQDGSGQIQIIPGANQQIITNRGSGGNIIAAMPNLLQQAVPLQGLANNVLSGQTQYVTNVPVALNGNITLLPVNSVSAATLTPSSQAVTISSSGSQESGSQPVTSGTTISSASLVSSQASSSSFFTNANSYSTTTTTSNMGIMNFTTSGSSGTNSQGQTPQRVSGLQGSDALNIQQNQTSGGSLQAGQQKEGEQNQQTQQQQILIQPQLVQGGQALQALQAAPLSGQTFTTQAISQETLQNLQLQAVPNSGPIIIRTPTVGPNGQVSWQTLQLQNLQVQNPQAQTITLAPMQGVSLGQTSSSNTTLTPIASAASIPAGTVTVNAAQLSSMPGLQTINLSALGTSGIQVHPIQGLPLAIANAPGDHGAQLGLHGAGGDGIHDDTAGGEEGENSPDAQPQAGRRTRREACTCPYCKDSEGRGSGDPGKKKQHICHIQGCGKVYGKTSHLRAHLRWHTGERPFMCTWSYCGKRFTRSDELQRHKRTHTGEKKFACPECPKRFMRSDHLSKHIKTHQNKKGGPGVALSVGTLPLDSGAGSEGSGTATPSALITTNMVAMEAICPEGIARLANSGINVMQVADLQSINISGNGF
Procedure, shortened: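 HepG2 cells transiently transfected with multiplexed cis-regulated reporter constructs, chemical exposure 24 h. Reporter mRNA quantified by RT-PCR with capillary electrophoresis; bidirectional fit relative to DMSO.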

[15] = ATG_SREBP_CIS: Attagene CIS-FACTORIAL HepG2 Assay for human Sterol Regulatory Element Binding (SREBP) (AID 2282962); details: HepG2 Attagene cis-factorial SREBP reporter, mRNA; actives raise or lower the signal
Procedure, shortened: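 Endogenous SREBP activity read as cis-element-driven reporter transcript in transiently transfected HepG2, 24 h post-dosing; quantified via RT-PCR plus capillary electrophoresis of fluorescent fragments. Gain or loss of signal fitted relative to DMSO baseline.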

[16] = target: Signal transducer and activator of transcription 3 (Homo sapiens) (UniProt P40763); experiment: ATG_STAT3_CIS: Attagene CIS-FACTORIAL HepG2 Assay for human Signal Transducer and Activator of Transcription 3 (STAT3) (AID 2282963); details: HepG2, Attagene cis-factorial STAT3 reporter transcription; actives raise or lower the signal
Sequence of Signal transducer and activator of transcription 3 (Homo sapiens) (P40763 whole entry, looked up, the tested form may be a part): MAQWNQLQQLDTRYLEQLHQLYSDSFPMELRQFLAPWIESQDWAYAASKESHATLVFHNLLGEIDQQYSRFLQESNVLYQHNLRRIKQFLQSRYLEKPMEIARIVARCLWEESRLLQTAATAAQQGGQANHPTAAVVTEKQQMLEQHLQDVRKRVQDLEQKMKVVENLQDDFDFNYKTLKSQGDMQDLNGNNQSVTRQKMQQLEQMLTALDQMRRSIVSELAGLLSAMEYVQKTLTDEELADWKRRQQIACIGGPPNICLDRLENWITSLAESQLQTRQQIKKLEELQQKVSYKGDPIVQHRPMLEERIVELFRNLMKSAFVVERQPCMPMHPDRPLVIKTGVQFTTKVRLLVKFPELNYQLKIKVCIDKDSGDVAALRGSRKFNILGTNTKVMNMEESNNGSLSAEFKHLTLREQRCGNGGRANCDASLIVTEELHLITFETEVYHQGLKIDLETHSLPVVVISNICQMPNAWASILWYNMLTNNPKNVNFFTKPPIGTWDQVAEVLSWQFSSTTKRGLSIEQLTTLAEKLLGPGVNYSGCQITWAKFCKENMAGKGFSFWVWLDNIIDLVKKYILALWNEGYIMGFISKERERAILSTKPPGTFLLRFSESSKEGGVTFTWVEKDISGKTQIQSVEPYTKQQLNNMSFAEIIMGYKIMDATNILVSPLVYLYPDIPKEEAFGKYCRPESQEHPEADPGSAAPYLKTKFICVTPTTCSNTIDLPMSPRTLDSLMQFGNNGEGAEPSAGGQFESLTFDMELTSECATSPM
Procedure, shortened: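 Fluorescence intensity of 6-FAM-labelled reporter fragments, separated by capillary electrophoresis after RT-PCR, gave the signal. Cells were HepG2 transfected with cis-element reporter units and treated 24 h; fitting was bidirectional relative to DMSO.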

[17] = ATG_TA_CIS: Attagene CIS-FACTORIAL HepG2 Assay for human TA Basal Promoter (AID 2282964); details: HepG2 Attagene CIS-factorial TA basal promoter reporter; actives raise or lower the signal
Procedure, shortened: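 Multiplexed mRNA reporter assay, HepG2, 24 h. Reporter cDNA amplified, 6-FAM primer-extended, HpaI-cut, CE-sized; DMSO = negative control and baseline.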

[18] = ATG_MRE_CIS: Attagene CIS-FACTORIAL HepG2 Assay for human Metal Responsive Element (MRE) (AID 2282954); details: HepG2 MRE cis-reporter transcription, Attagene multiplex; actives raise or lower the signal
Procedure, shortened: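 Measured here is mRNA induction from an MRE cis-element reporter in HepG2 after 24 h, quantified by fluorescence of labelled RT-PCR products on capillary electrophoresis; gain- and loss-of-signal fits use DMSO as baseline.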

[19] = ATG_ISRE_CIS: Attagene CIS-FACTORIAL HepG2 Assay for human Interferon Regulatory Factor 1 (IRF1) binding to an Interferon-Stimulated Response Element (ISRE) (AID 2282948); details: HepG2 ISRE cis-reporter (Attagene), mRNA transcription readout; actives raise or lower the signal
Procedure, shortened: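 Endogenous transcription factor activity read as reporter transcript abundance via RT-PCR and capillary electrophoresis. HepG2 cells transiently transfected, 24 h chemical exposure. Gain or loss fitted against DMSO baseline.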

Measured: AC50

CCCC1CCCC(=O)O1 (stereo not drawn)
active: [11] 11 µM
inactive: [1] | [2] | [3] | [4] | [5] | [6] | [7] | [8] | [9] | [10] | [12] | [13] | [14] | [15] | [16] | [17]

CO[Si](CCCS)(OC)OC
inactive: [1] | [2] | [3] | [4] | [5] | [6] | [18] | [9] | [10] | [11] | [12] | [13] | [14] | [15] | [16] | [17]

CCCCCCCCCCCCC
inactive: [1] | [2] | [19] | [3] | [4] | [5] | [10] | [12] | [13] | [14] | [15] | [16] | [17]

CCc1cccc(C)c1N(C(=O)CS(=O)(=O)O)C(C)COC (stereo not drawn)
active: [10] 29.2 µM
inactive: [1] | [2] | [19] | [3] | [4] | [5] | [18] | [8] | [9] | [11] | [13] | [14] | [15] | [16] | [17]

CCC(=O)C1CC(C(C)C)CC=C1C (stereo not drawn)
inactive: [1] | [2] | [3] | [4] | [5] | [7] | [18] | [8] | [12] | [13] | [14] | [15] | [16] | [17]
active: [10] 4.33 µM

COC(Cc1ccccc1)OC
inactive: [1] | [2] | [19] | [3] | [4] | [5] | [7] | [18] | [8] | [9] | [10] | [12] | [13] | [14] | [15] | [16] | [17]

Cn1ccnc1
inactive: [1] | [2] | [19] | [3] | [4] | [6] | [7] | [18] | [8] | [9] | [10] | [11] | [12] | [14] | [15] | [16] | [17]

CCCC(CC)c1ccccc1 (stereo not drawn)
active: [10] 36.2 µM | [14] 180 µM | [15] 164 µM
inactive: [1] | [2] | [19] | [3] | [4] | [5] | [7] | [18] | [8] | [9] | [12] | [13] | [16] | [17]

CC(=O)CCC=C(C)C
inactive: [1] | [2] | [3] | [4] | [5] | [6] | [7] | [18] | [9] | [11] | [12] | [14] | [15] | [16] | [17]

CC(C)c1ccc(O)c(C(C)C)c1
active: [10] 2.98 µM
inactive: [1] | [2] | [19] | [3] | [4] | [5] | [7] | [18] | [9] | [11] | [12] | [13] | [14] | [15] | [16] | [17]

CC(C)c1cc(C(C)C)cc(C(C)C)c1
inactive: [2] | [4] | [5] | [6] | [18] | [11] | [12] | [16] | [17]
active: [1] 146 µM | [3] 162 µM | [9] 159 µM | [13] 159 µM | [14] 145 µM | [15] 100 µM

CC/C=C\CCOC(=O)c1ccccc1O
inactive: [1] | [2] | [3] | [4] | [5] | [6] | [7] | [18] | [8] | [9] | [10] | [11] | [12] | [13] | [14] | [15] | [16] | [17]

Reference: PubChem BioAssay (EPA / NIEHS)
